Screening results (PubChem)
A selection follows.
VCAM1 pot: enhances TNF alpha induced VCAM1 expression in HUVEC; HUVEC TNFa-stimulated VCAM-1 immunofluorescence, high-content imaging; scaled per plate to unstimulated/TNFa-only wells; activation, % at 2 µM; actives 0.19% (n = 93,000); AID 808;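 active = activation above the screen mean plus 3 SD, with well images confirming the hit on visual review, cut at about 28% in these data, passing the limit was not always enough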;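 also: signal is the number of cytoplasmic VCAM-1 stained grains per positive cell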
VCAM1 pot confirm: potentiators of TNFa-induced VCAM1 expression, confirmation, imaging, HUVEC, triplicate retest; 230 tested, under 10 active; HUVEC TNFa-stimulated VCAM-1 immunofluorescence imaging; activation, % at 2 µM; shares compounds with VCAM1 pot;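 active = activation above 30% in triplicate retests at 2 µM, then confirmed by visual review of the well images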;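 also: scaled per plate between unstimulated and TNFa-stimulated DMSO control wells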
* hit, by the source's call; ? = inconclusive.

SMILES	VCAM1 pot	others
CCOC(=O)c1nnc2c(Br)c(-c3ccccc3)nn2c1C	5
O=C(COc1ccc(Br)cc1)Nc1ccc(-c2nnc(-c3ccco3)o2)cc1	-2
CCCCNC(=O)CN(c1cccc(Br)c1)S(C)(=O)=O	31
Cc1nn(-c2ccc(F)cc2)c(Cl)c1/C=C(\CCC(=O)O)c1nc2ccccc2s1	-9
O=C(NC1CCCc2ccccc21)c1cncc(Br)c1 (configuration not stated)	-9
COc1ccc(Br)cc1-c1noc(-c2ccccc2)n1	2
CCOC(=O)c1ccc(Nc2c(CC)c(C)nc3ncnn23)cc1	?	VCAM1 pot confirm=-8
CC(C)(C)S(=O)c1cccs1 (configuration not stated)	4
O=C(NCC1COc2ccccc2O1)C1CCN(S(=O)(=O)c2cccc3nsnc23)CC1 (configuration not stated)	2
CCOc1ccc(N2C(=O)CSC2c2ccncc2)cc1 (configuration not stated)	-91
COc1ccc(S(=O)(=O)N(C)CC(=O)N2CCN(c3ccc(F)cc3)CC2)cc1OC	4
C=CCNC(=O)c1onc(CSc2ccccc2CC)c1C(=O)O	1
CCc1nc(SCC(=O)N2c3ccccc3CC2C)c2c(C)c(C)sc2n1 (configuration not stated)	0
CN(C(=O)c1ccc(Cl)cc1)C1=CCCCC1CCC#N (configuration not stated)	2
CCN(C(=O)c1cc2cccc(OC)c2oc1=O)C1CCCCC1	8
CCOc1ccc(-c2nnn(CC(=O)NCc3ccc4c(c3)OCO4)n2)cc1	4
CCN1CCCC1CNC(=O)Cn1cnc2sc(C)c(S(=O)(=O)N3CCC(C)CC3)c2c1=O (configuration not stated)	48*	VCAM1 pot confirm=-2
C#CC1(O)CC(C)NCC1(C)CCC#N (configuration not stated)	-10
CC1CN(C(NC(=O)C(C)(C)C)C(Cl)(Cl)Cl)CC(C)O1 (configuration not stated)	2
Cc1c(C(=O)N2CCC(C(N)=O)CC2)sc(N)c1C#N	-5
Cc1[nH]n(-c2ccc([N+](=O)[O-])cc2)c(=O)c1C=NCCN1CCN(C(=O)c2cccc(F)c2)CC1	-6
CCOC(=O)CSc1nc(C2CC2)cc(-c2ccc(F)cc2)c1C#N	-9
O=C(Nc1cnn(Cc2ccc(Cl)c(Cl)c2)c1)C12CC3CC(CC(C3)C1)C2	-18
COc1cccc(/C=C/C(=C2\C(=O)N(c3ccccc3)N=C2C)c2ccc(Br)cc2)c1OC	4
COC(=O)c1ccccc1NC(=O)c1cc(-c2ccc(OC)c(OC)c2)on1	1
SMILES	VCAM1 pot	others
COCCn1nnnc1CN(CCCN1CCOCC1)Cc1cc2c(C)ccc(C)c2[nH]c1=O	-4
Cc1ccc(SCc2nc(-c3cccnc3)no2)cc1	-51
CC1CCc2c(sc3ncnc(N4CCN(S(=O)(=O)c5cccc6nonc56)CC4)c23)C1 (configuration not stated)	32
COc1cccc(Nc2nc(=O)[nH]nc2C)c1	29
O=C(CC1NC2CCCCC2NC1=O)Nc1cccc(C(F)(F)F)c1 (configuration not stated)	-1
COc1cccc(-c2cc(N)nn2C(=O)Nc2ccc(Cl)cc2)c1	-8
Cc1nnc(NC(=O)CSc2nccn2C)s1	6
Cc1ccc(S(=O)(=O)N2CCN(S(C)(=O)=O)CC2)cc1	7
COc1ccc(CN2CCN(S(=O)(=O)c3ccccc3)CC2)c(OC)c1	6
CCOC(=O)c1nn(-c2ccccc2C)c2nc(CC(C)C)c(C#N)c(=O)n12	-6
Nc1nonc1-n1nnc(C(=O)O)c1-c1cccs1	-18
C=CCOn1c(=O)c(=O)n(OCc2ccccc2)c2ccccc21	96*	VCAM1 pot confirm=-15
COc1cccc(-c2nc(=S)c3c(n2CCCO)CCCC3)c1	18
CC1(C)Cc2c(sc(NC(=O)c3ccc(Br)o3)c2C#N)CO1	-2
Cc1ccc(S(=O)(=O)c2cc3c(=O)n4ccccc4nc3n(Cc3ccco3)c2=N)cc1	-20
COc1ccc(CCC(C)NC2C3CC4CC(C3)CC2C4)cc1 (configuration not stated)	-1
CCCN1C2=C(C(=O)CCC2)C(c2ccc(F)cc2)C2=C1c1ccccc1C2=O (configuration not stated)	19
CC(C)(C)c1ccc(-c2nnc(SCCC#N)n2C2CCCC2)cc1	5
CN(C)C(CNc1nnnn1-c1ccccc1)c1ccco1 (configuration not stated)	?	VCAM1 pot confirm=-6
O=C1CSC(c2ccccn2)N1c1ccccc1 (configuration not stated)	34*	VCAM1 pot confirm=-16
Cc1ccc2nc(SCC(=O)Nc3ccc4c(c3)OCCO4)[nH]c2c1	-10
Cc1ccc(S(=O)(=O)NC(=O)NCc2ccc(Cl)cc2)cc1	-17
O=S(=O)(CCc1nc2ccccc2s1)c1ccc2ccccc2c1	1
Cc1ccc(NC(=O)CC2COc3ccccc3O2)cc1 (configuration not stated)	-1
CCCC(=O)NCCCc1nc2ccccc2n1CCC	-4
SMILES	VCAM1 pot	others
Nc1nnc(SCc2ccccc2F)n1-c1ccccc1	-9
O=C(CSc1nnc2c3cc(F)ccc3nc(-c3ccccc3)n12)N1CCOCC1	-14
O=C(NCCN1CCN(c2ccccc2F)CC1)C1CCCN(S(=O)(=O)c2cnc[nH]2)C1 (configuration not stated)	5
Cc1cccc(Cn2c(C(=O)OC(C)C)cc3c2ccn3C)c1	-13
CON/C=C(\C=Nc1ccc(Cl)cc1)c1ncc(C(F)(F)F)cc1Cl	2
O=C1Nc2ccccc2C(=O)C1(Cl)Cc1ccccc1 (configuration not stated)	-7
O=C(Nc1cccc2ccccc12)N1CCc2ccccc2C1	-3
Cc1nc(CC(=O)O)c(-c2ccccc2)s1	-5
CC(=O)c1c(C)cc(C)c(CSc2nnc(-c3ccco3)o2)c1C	16
c1ccc(CC2CCN(c3nc(N4CCOCC4)nc(N4CCOCC4)n3)CC2)cc1	-21
Cn1nc(-c2ccccc2)c(C#N)c1Sc1cccc(Cl)c1	-4
COc1ccc(C(=O)NCC(=O)n2nc(C)cc2C)cc1OC	22
CCN(CC)CC(C)OC(=O)COc1ccc(OC)cc1 (configuration not stated)	33
Cn1cnnc1SCCNS(=O)(=O)c1ccccc1	7
CC(=O)c1c(C(C)=O)c(C)n(CCCCn2c(C)c(C(C)=O)c(C(C)=O)c2C)c1C	6
CCCCCOP(=O)(OCCCCC)C1(NS(=O)(=O)c2ccccc2)C=CC(=O)c2ccccc21 (configuration not stated)	-5
Cc1ccc(S(=O)(=O)Cc2ccc(C(=O)O)o2)cc1	0
Cc1ccnc(SCCn2c(N3CCN(Cc4ccccc4)CC3)nc3c2c(=O)[nH]c(=O)n3C)n1	-1
C=CCc1cccc2cc(C(=O)N3CCN(C(=O)c4ccco4)CC3)c(=O)oc12	-3
COc1ccc2cc(CN(Cc3cccs3)Cc3nnnn3Cc3ccccc3)c(=O)[nH]c2c1	-1
O=C(COC(=O)c1cccnc1Cl)c1cccc(Cl)c1	-3
